Measurements taken from PubChem BioAssay (NCATS).
Several values for one entry are separate records, joined by “and”; a condition that tells them apart may be missing. Equal entries are not always repeated. Records with an inconclusive call do not appear. Activity calls are given as the source filed them. Calls follow the shape of the dose curve; as a rule, active = well fitted curve in the direction sought with a large enough effect; inconclusive = small, poorly fitted or top-dose-only effect, or another doubt; inactive = no such curve, though single readings can be large; an effect the other way counts as inactive or inconclusive.

Legend:
[1] = target: Cellular tumor antigen p53 (Homo sapiens) (UniProt P04637); assay: Primary qHTS for small molecule compounds that upregulate eGFP-tagged delta133p53alpha (in N-terminal) cells. (AID 2060322); details: NCI-H358 eGFP-delta133p53alpha fluorescence, 24 h; activation: stronger effect = higher value; also: nearly all actives have a fitted effect of over 75% in size; also: potency is read from the fitted curve at half-maximal effect;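 as to activation: cells pre-induced with doxycycline then dosed without doxycycline; series mostly up to about 56 µM; 0% = DMSO vehicle and 100% = reference activator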
Sequence of Cellular tumor antigen p53 (Homo sapiens) (P04637 whole entry, looked up): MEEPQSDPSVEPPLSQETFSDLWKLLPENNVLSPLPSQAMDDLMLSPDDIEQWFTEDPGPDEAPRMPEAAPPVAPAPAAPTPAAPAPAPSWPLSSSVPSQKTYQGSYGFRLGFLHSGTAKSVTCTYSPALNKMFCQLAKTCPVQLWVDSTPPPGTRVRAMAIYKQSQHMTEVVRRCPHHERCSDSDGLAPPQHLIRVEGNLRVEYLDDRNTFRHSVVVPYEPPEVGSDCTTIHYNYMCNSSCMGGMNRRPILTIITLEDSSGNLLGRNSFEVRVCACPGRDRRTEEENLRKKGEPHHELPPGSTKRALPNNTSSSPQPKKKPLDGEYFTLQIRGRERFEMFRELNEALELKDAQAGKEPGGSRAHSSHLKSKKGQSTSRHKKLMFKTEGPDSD
Method in brief: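 NCI-H358 cells pre-induced 24 h with 10 ng/ml doxycycline for eGFP-delta133p53alpha, plated dox-free and exposed 24 h at 37C to titrated compounds. Fixed, Hoechst-stained; gated GFP peak intensity by laser scanning cytometry, normalized to DMSO (0%) and 57.5 uM 5-azacytidine (100%).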

[2] = target: Aldehyde dehydrogenase, mitochondrial (Homo sapiens) (UniProt P05091); assay: qHTS for Inhibitors of the Aldehyde Dehydrogenase Family (ALDH2) Primary screen (AID 2061308);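 also: plate controls were vehicle for no effect and reference inhibitor for full effect; nearly all actives have a fitted effect of over 55% in size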
[3] = target: Retinaldehyde dehydrogenase 3 (Homo sapiens) (UniProt P47895); assay: qHTS for Inhibitors of the Aldehyde Dehydrogenase Family (ALDH1A3) Primary screen (AID 2061315);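 also: plate controls were DMSO vehicle for no effect and reference inhibitor for full effect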
[4] = BET inhibitor-based combinations targeting novel dependencies in MECOM-rearranged (r) AML: OCI-AML3 cell line (AID 2202232); details: Potency: OCI-AML3 viability; also: nearly all actives have a fitted effect of over 35% in size; also: potency is read from the fitted curve at half-maximal effect
Method in brief: (§1)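 Viability of cells (500 per well) is scored by luminescent CellTiter-Glo at 48 hr post-dosing. Eleven-point titrations are normalized to DMSO and empty controls and reduced to AUC values.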

[5] = BET inhibitor-based combinations targeting novel dependencies in MECOM-rearranged (r) AML: MV-4-11 cell line (AID 2202233); also: potency is read from the fitted curve at half-maximal effect; nearly all actives have a fitted effect of over 45% in size
Method in brief: (§2)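 Using pin-tool transfer, drugs were added in 11 doses to cells (500/well), incubated 48 hr, and assessed with CellTiter-Glo. Z-AUC is a mean-centring transformation applied separately to each screened line.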

[6] = BET inhibitor-based combinations targeting novel dependencies in MECOM-rearranged (r) AML: HNT-34 cell line (AID 2202234); also: nearly all actives have a fitted effect of over 35% in size; also: potency is read from the fitted curve at half-maximal effect
Method in brief: as §2

[7] = BET inhibitor-based combinations targeting novel dependencies in MECOM-rearranged (r) AML: AML-191 cell line (AID 2202236; also: potency is read from the fitted curve at half-maximal effect; nearly all actives have a fitted effect of over 35% in size)
Method in brief: as §1

[8] = BET inhibitor-based combinations targeting novel dependencies in MECOM-rearranged (r) AML: AML-194 cell line (AID 2202237; also: nearly all actives have a fitted effect of over 40% in size; also: potency is read from the fitted curve at half-maximal effect)
Method in brief: as §1

[9] = BET inhibitor-based combinations targeting novel dependencies in MECOM-rearranged (r) AML: UCSD-AML1 cell line (AID 2202235); also: nearly all actives have a fitted effect of over 40% in size; also: potency is read from the fitted curve at half-maximal effect
Method in brief: as §2

NC(=O)c1c(OCc2c(F)cc(Br)cc2F)nsc1NC(=O)NCCCCN1CCCC1
active: Potency [4] 20.9 µM | Potency [5] 20.9 µM | Potency [6] 23.5 µM | Potency [7] 26.3 µM | Potency [8] 26.3 µM
inactive: activation [1] 9.77% | Potency [2] | Potency [3]

O=C(O)c1ccc(O)c2ncc(N3CCOCC3)cc12
inactive: activation [1] 22.8% | Potency [2] | Potency [3] | Potency [4] | Potency [9]

COc1nccc(-c2c(-c3ccc(F)cc3)ncn2C2CCNCC2)n1
inactive: activation [1] 2.68% | Potency [2] | Potency [3] | Potency [4]
active: Potency [5] 20.9 µM | Potency [9] 16.6 µM | Potency [7] 20.9 µM

CCOc1cc2ncc(C#N)c(Nc3ccc(OCc4ccccn4)c(Cl)c3)c2cc1NC(=O)/C=C/CN(C)C
inactive: Potency [2] | Potency [3]
active: Potency [1] 9.28 µM | Potency [4] 5.9 µM | Potency [6] 1.32 µM | Potency [8] 5.25 µM

O=C(Nc1ccc(OC(F)(F)F)cc1)c1sccc1NCc1ccnc2ccccc12
active: Potency [4] 5.25 µM | Potency [6] 10.5 µM | Potency [9] 5.9 µM | Potency [7] 8.33 µM | Potency [8] 5.9 µM
inactive: activation [1] 27.4% | Potency [2] | Potency [3]

CCCCCN(CCC12CC3CC(CC(C3)C1)C2)C(=O)NCCCc1ccncc1
active: Potency [1] 23.9 µM | Potency [4] 18.6 µM | Potency [5] 13.2 µM | Potency [9] 14.8 µM | Potency [7] 20.9 µM | Potency [8] 18.6 µM
inactive: Potency [2] | Potency [3]

O=C(O)c1ccc(Nc2ncc3c(n2)-c2ccc(Cl)cc2C(c2c(F)cccc2F)=NC3)cc1
active: Potency [5] 0.934 µM
inactive: activation [1] 139% and 6.25% | Potency [2] | Potency [3]

Cc1nc(N)ncc1-c1nc(N2CCOCC2)c2sc(C(C)(C)O)cc2n1
active: Potency [4] 0.105 µM | Potency [9] 1.32 µM
inactive: activation [1] 9.3% | Potency [2] | Potency [3]

O=C(NC[C@H](O)CN1CCc2ccccc2C1)c1ccnc(NC2CCC2)c1
inactive: activation [1] 4.33% | Potency [2] | Potency [3] | Potency [6] | Potency [9]
active: Potency [4] 0.0042 µM

C[C@@H](c1ccc2nccn2c1)n1nnc2ncc(-c3cnn(C)c3)nc21
inactive: activation [1] 2.86% | Potency [2] | Potency [3] | Potency [8]
active: Potency [4] 13.2 µM | Potency [7] 20.9 µM

COc1cc(F)c(F)c(Nc2ccc(I)cc2F)c1NS(=O)(=O)C1(C[C@H](O)CO)CC1
inactive: activation [1] 4.11% | Potency [2] | Potency [3]
active: Potency [4] 0.166 µM | Potency [6] 1.32 µM | Potency [9] 0.662 µM

N#CN1CCC[C@@H](n2nc(-c3ccc(Oc4ccc(F)cc4F)cc3)c(C(N)=O)c2N)C1
active: Potency [4] 10.5 µM
inactive: activation [1] -16.1% | Potency [2] | Potency [3] | Potency [8]

CCc1c2c(nc3ccc(O)cc13)-c1cc3c(c(=O)n1C2)COC(=O)[C@]3(O)CC
active: Potency [1] 1.51 µM | Potency [4] 0.0093 µM | Potency [5] 0.0093 µM | Potency [7] 0.0093 µM | Potency [8] 0.0118 µM
inactive: Potency [2] | Potency [3]

CNC(=O)c1cccc2cc(Oc3ccnc4cc(OCC5(N)CC5)c(OC)cc34)ccc12
active: Potency [4] 23.5 µM | Potency [6] 16.6 µM | Potency [9] 18.6 µM | Potency [8] 23.5 µM
inactive: activation [1] 12.5% | Potency [2] | Potency [3]

Nc1nc(Nc2ccc(S(N)(=O)=O)cc2)nn1C(=O)c1c(F)cccc1F
active: Potency [1] 24.3 µM and 9.53 µM | Potency [4] 2.95 µM | Potency [5] 1.66 µM | Potency [6] 2.95 µM | Potency [7] 2.35 µM
inactive: Potency [2] | Potency [3]

Cc1csc(-c2nnc(Nc3ccc(Oc4ncccc4-c4ccnc(N)n4)cc3)c3ccccc23)c1
inactive: activation [1] 19.6% | Potency [2] | Potency [3]
active: Potency [4] 1.86 µM | Potency [9] 0.296 µM

CC(C)C[C@H](CO)Nc1nc(S[C@@H](C)c2ccccc2)nc2nc(N)sc12
active: Potency [4] 26.3 µM | Potency [5] 26.3 µM
inactive: activation [1] 5.67% | Potency [2] | Potency [3] | Potency [9]

CC(Nc1ncnc2nc[nH]c12)c1cc2cccc(Cl)c2c(=O)n1-c1ccccc1 (stereo not given)
active: Potency [5] 5.9 µM | Potency [9] 3.72 µM
inactive: activation [1] 27.7% | Potency [2] | Potency [3]

CCC(=O)N1CCN(c2ccc(-n3c(=O)ccc4cnc5ccc(-c6cnc7ccccc7c6)cc5c43)cc2C(F)(F)F)CC1
active: Potency [9] 0.0091 µM
inactive: activation [1] 41.3% | activity change, negative = inhibition [2] -6.8% [at 11.2 µM] | activity change, negative = inhibition [3] 3.25% [at 11.2 µM]

CCn1c(C(=O)N(C2CC2)C2CC2)cc2c3c(ncn3C)c(Nc3cc(C)n(C)n3)nc21
active: Potency [5] 2.63 µM | Potency [9] 3.32 µM
inactive: activation [1] -29.5% | Potency [2] | Potency [3]

CC[C@@](C)(Nc1ccnc(-c2c[nH]c3ncccc23)n1)C(=O)NCC(F)(F)F
inactive: activation [1] 18.8% | Potency [2] | Potency [3]
active: Potency [6] 14.8 µM | Potency [9] 6.61 µM

Cc1ccccc1C(=O)c1ccc(Nc2ccc(Br)cc2N)cc1Cl
active: Potency [6] 23.5 µM
inactive: activation [1] 19.2% and -0.893% | Potency [2] | Potency [3] | Potency [9]
